# In all, about 300,000 compounds went through this assay and about 2,300 (0.77%) were called active.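 Rule for the calls: active = mean activation of at least 80% with every replicate also reaching 80%; inconclusive = mean reaches 80% but some replicate falls short; inactive = the rest.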 For the sample, actives were picked, then their nearest neighbours and some compounds at random.
# Test: MITF-driven TRPM1 luciferase induction in melanoma cells – cell-based, SK-MEL-5, single point, primary screen (AID 588334);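 note: 0% = neutral control wells and 100% = parthenolide positive control wells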
# Conditions: SK-MEL-5 TRPM1-promoter luciferase, 24 h; at 12.5 µM; stronger effect = higher value; % of positive control, neutral wells = 0
row,Structure (SMILES),activation
1,COc1ccc2nc(SCc3ccccc3)nc(C)c2c1,91.9% (active)
2,O=C(Nc1ccc2ccccc2c1[N+](=O)[O-])c1ccccc1,37.5% (inactive)
3,O=c1[nH]c2c(c(=O)n1-c1ccccc1)CCO2,1.65% (inactive)
4,Cc1noc(C)c1CCC(=O)N1CCCC(CO)(Cc2ccccc2)C1 (centres undefined),67.5% (inactive)
5,COc1ccccc1-c1nnc2n1N=C(c1ccc(OC(F)F)c(OCC3CC3)c1)CS2,3.16% (inactive)
6,Cc1ccccc1Nc1nc(-c2cccnc2)cs1,97.6% (active)
7,Cc1ccc2cc(/C=N/Nc3ccc(C(=O)O)cc3)c(Cl)nc2c1,99.2% (active)
8,Cc1ccc(C(=O)NCCNS(=O)(=O)c2ccccc2)cc1,0.954% (inactive)
9,O=C(COC(=O)c1ccccc1)c1ccc2c(c1)OCCO2,17.6% (inactive)
10,NC(=O)C1(Nc2ccc(-c3ccccc3)cc2)CCCC1,5.06% (inactive)
11,CC(C)N(C(=O)[C@H]1C[C@H](CC(=O)NCCC2=CCCCC2)C(=O)N2CCc3c([nH]c4cc(CCC(=O)N(C)C)ccc34)[C@]12C)C(C)C,10.3% (inactive)
12,O=C(OCC(=O)N1CCCC1)c1ccco1,4.95% (inactive)
13,COCCCNC(=S)NC(=O)c1ccccc1,17.9% (inactive)
14,CCc1ccc(NC(=O)Cn2nnc(C(=O)NCc3ccc4c(c3)OCO4)c2N)cc1,-0.586% (inactive)
15,Oc1ccc(-n2nnnc2SCc2c(F)cccc2Cl)cc1,0.316% (inactive)
16,NC(=O)c1ncn([C@@H]2O[C@H](CNCc3cnc(N4CCOCC4)s3)[C@@H](O)[C@H]2O)n1,-0.075% (inactive)
17,Cc1ccc(NC(=S)Nc2ncccc2C)c(C)c1,92.2% (active)
18,Cc1c(CCC(=O)O)c(=O)oc2cc(OCc3ccc(Br)cc3)ccc12,-2.55% (inactive)
19,COc1ccc(C(=O)Nc2cc(S(=O)(=O)N3CCCC3)ccc2Cl)cc1,5.82% (inactive)
20,Cc1ccc(Nc2c(O)nc[nH]c2=O)cc1C,-6.95% (inactive)
21,O=C(c1noc2c1CCCC2)N1CCc2ccccc2C1,127% (active)
22,CC(C)c1ccc(NC(=O)Cn2ncc3ccccc32)cc1,93% (active)
23,CC(=O)c1sc(N/N=C/c2ccc(C(C)C)cc2)nc1C,94.8% (active)

row,Structure (SMILES),activation
1,CCN(CC)S(=O)(=O)c1cccc(NC(=O)c2ccc(S(=O)(=O)N3CCCC3)cc2)c1,-10.8% (inactive)
2,CCC(=O)Oc1cccc(C(=O)Nc2ccc(-c3nnc(-c4ccco4)o3)cc2)c1,85.5% (active)
3,COCCOC(=O)c1[nH]c2c(c1C)C(=O)CC(c1ccc(OC)cc1)C2 (centres undefined),8.85% (inactive)
4,Cc1occc1C(=O)Nc1nnc(-c2ccncc2)s1,23% (inactive)
5,O=[N+]([O-])c1ccc(COc2ccccc2CN2CCOCC2)cc1,-8.16% (inactive)
6,CC(C)OC(=O)CN1C(=O)C(=O)c2ccccc21,-5.18% (inactive)
7,Cc1cc([N+](=O)[O-])ccc1NC(=O)C1CCCO1 (centres undefined),-1.67% (inactive)
8,CC1CCc2c(sc3nc4n(c(=O)c23)CCS4)C1 (centres undefined),73.6% (inactive)
9,CCc1ccccc1OCC(=O)Nc1ccc2c(c1)OCCO2,89.7% (active)
10,CSc1ccccc1NC(=O)c1ccc2c(c1)CCN2S(C)(=O)=O,25.3% (inactive)
11,Cc1cc(C(=O)N/N=C/c2ccccc2[N+](=O)[O-])c(C)o1,84.3% (active)
12,CC1CCN(C(=S)c2ccc(-c3ccc(Cl)cc3Cl)o2)CC1,28% (inactive)
13,Nc1ccc(-c2nnc(-c3ccccc3)o2)cc1,27.8% (inactive)
14,CC(C)COC(=O)c1ccc(NC(=O)C2C3C=CC(C3)C2C(=O)O)cc1 (centres undefined),105% (active)
15,CCC(=O)c1cc(F)ccc1OCC(=O)Nc1ccc2c(c1)OCCO2,22.6% (inactive)
16,O=C(NN=Cc1ccc([N+](=O)[O-])cc1)C1CC1,17.3% (inactive)
17,Cc1ccc(C(=O)O)c(NC=O)c1OCc1ccccc1,11% (inactive)
18,O=C(C[C@H]1C[C@H](C(=O)N2CCOCC2)[C@@]2(CCC3CCCC3)c3[nH]c4ccc(Cl)cc4c3CCN2C1=O)NCc1ccco1,-16.1% (inactive)
19,O=C(NCc1cccnc1)C(=O)Nc1nc(-c2ccccc2)cs1,54.4% (inactive)
20,CCOC(=O)c1ccccc1OC(=O)Oc1ccccc1C(=O)OCC,-22.1% (inactive)
21,COc1ccc(CN2C(CC(=O)Nc3cccnc3)c3ccc(C(F)(F)F)cc3S2(=O)=O)cc1 (centres undefined),11.4% (inactive)
22,O=C(NCCc1ccccc1)c1ccc2c(c1)N(Cc1ccccc1)CCS2,39.9% (inactive)
23,C=CCNc1cnn(-c2ccc(C)cc2)c(=O)c1Cl,108% (active)

row,Structure (SMILES),activation
1,COc1ccc(CNCCCNCc2ccc(OC)c(OC)c2)cc1OC,7.54% (inactive)
2,O=C(O)C1CCCCC1C(=O)Nc1ccc(Cl)cc1 (centres undefined),20.2% (inactive)
3,CN(C)c1ccc(CSc2ccccc2)cc1,106% (active)
4,COC(=O)c1cc(NC(=O)C2C3C=CC(C3)C2C(=O)O)cc(C(=O)OC)c1 (centres undefined),14.6% (inactive)
5,CCC(C)C1(C2CCCC2)NC(=O)NC1=O (centres undefined),-0.575% (inactive)
6,CC1(C)C[C@H]2C3=CCC4[C@@]5(C)CC[C@H](O)[C@](C)(CO)C5CC[C@@]4(C)[C@]3(C)C[C@@H](O)[C@@]2(CO)[C@@H](O)[C@@H]1O (some centres undefined),-11.2% (inactive)
7,O=C(Nc1ccccc1)Oc1cccc2cccnc12,-34.4% (inactive)
8,O=C(CC1SCCNC1=O)Nc1ccc(Cl)cc1 (centres undefined),26.1% (inactive)
9,CC(C)Cc1nnc(N)s1,-14.5% (inactive)
10,COC(=O)[C@@]1(C)[C@H]2C(=O)N(Cc3ccccc3)C(=O)[C@H]2[C@H]2CN=C(SCC3CC3)N21,-1.12% (inactive)
11,Cc1cc([N+](=O)[O-])ccc1NS(=O)(=O)c1ccccc1,6.15% (inactive)
12,CC(C)CNC(=O)c1cc(-c2ccc(Br)cc2)on1,124% (active)
13,CCCOc1ccc(C(=O)NCCc2ccccc2)cc1,-2.06% (inactive)
14,CSCCC1NC(=O)N(CC(=O)Nc2cccc(S(=O)(=O)N3CCCCCC3)c2)C1=O (centres undefined),11.8% (inactive)
15,CCCc1nc(SCC(=O)Nc2ccc(S(=O)(=O)N(C)C)cc2)c2ccccc2n1,-0.188% (inactive)
16,Cc1ccc2nc(N3CCN(C(=O)c4ccco4)CC3)sc2c1,103% (active)
17,CCOc1cccc(C(=O)Nc2nnc(-c3cccs3)s2)c1,25.8% (inactive)
18,CCCCN(C(=O)c1cccc(N2C(=O)c3ccccc3C2=O)c1)c1c(N)n(CCCC)c(=O)[nH]c1=O,-1.35% (inactive)
19,Cc1cccc(C)c1NC(=S)N1CCCCCC1,-1.99% (inactive)
20,O=C(c1cnn2ccccc12)N1CCc2ccccc21,91.5% (active)
21,CC(=NNC(=O)c1ccncc1)c1ccc(Cl)c(Cl)c1,4.45% (inactive)
22,NC(=O)C1CCN(C(=O)c2cc(S(=O)(=O)N3CCN(c4ccccc4)CC3)ccc2Cl)CC1,-3.4% (inactive)
23,COc1cccc(NC(=O)c2ccccc2SC)c1,6.57% (inactive)

row,Structure (SMILES),activation
1,Cc1cc2c(cc1C)NC1(C[C@H]3CCC(=O)N4CC[C@@H](C1)[C@@H]34)C(=NC(C)(C)CC(C)(C)C)N2 (some centres undefined),-10% (inactive)
2,COc1ccc(/C=C2/CCCc3ccccc3C2=O)cc1,39.3% (inactive)
3,CCOC(=O)C1=CN(Cc2ccc(Br)cc2)S(=O)(=O)N(C)C1C (centres undefined),-0.639% (inactive)
4,Clc1ccc(-c2csc(-c3ccncc3)n2)cc1,33.5% (inactive)
5,Cc1ccc(OCc2cc(C(=O)N(C)CCc3ccccc3)no2)cc1C,111% (active)
6,CCCCN1CC(COc2ccccc2)Oc2cccc(F)c2S1(=O)=O (centres undefined),-2.06% (inactive)
7,CCOC(=O)c1ccccc1NC(=O)CSc1nc2c(sc(=S)n2CC)c(=O)[nH]1,1.55% (inactive)
8,O=C(NCCC1=CCCCC1)C1CCN(Cc2cnn(-c3ccccc3)c2-n2cccc2)CC1,11.4% (inactive)
9,CC(=O)NS(=O)(=O)c1ccc(NC(=O)C2C3C=CC(C3)C2C(=O)O)cc1 (centres undefined),-12.7% (inactive)
10,Cc1ccc(-c2nc(-c3ccncc3)no2)c(C)c1,70.8% (inactive)
11,CCOc1ccc(C(=O)Nc2cccc(-c3ccc4nncn4n3)c2)cc1,52.8% (inactive)
12,N#CCc1c[nH]c2ccc([N+](=O)[O-])cc12,11.4% (inactive)
13,CN(C(=O)c1cccc(NC(=O)Cc2cccc(NC(=O)C3CCCN(C(=O)C4CC4)C3)c2)c1)C1CCC1 (centres undefined),-0.0755% (inactive)
14,O=[N+]([O-])c1cccc(C2=NCCS2)c1,-11.6% (inactive)
15,CC(C)c1ccc(/C=C/C(=O)NNC(=O)c2cccnc2)cc1,9.02% (inactive)
16,CC(C)c1ccc(C=NNc2ccc([N+](=O)[O-])cn2)cc1,16.4% (inactive)
17,CC(C=Cc1ccccc1)=NNS(=O)(=O)c1ccc([N+](=O)[O-])cc1,-13.6% (inactive)
18,Cc1nc2ccc(NC(=O)C(F)(F)F)cc2o1,-1.51% (inactive)
19,FC(F)(F)c1ccnc(Oc2ccc(C3=NCCS3)cc2)c1,102% (active)
20,COc1cc(C(=O)OCc2cc(=O)n3ccsc3n2)ccc1OC(C)C,25% (inactive)

# — PubChem BioAssay AID588334 (Broad Institute, 2011)
